Out of some 68,000 compounds screened, about 2,700 (4%) showed an effect of 50% or more. This is one part of a sample in which strong results are shown more often than they occur.

This passage reports INHIBITION results from ChEMBL document CHEMBL4513216, “Probing the Open Global Health Chemical Diversity Library for Multistage-Active Starting Points for Next-Generation Antimalarials” (ACS Infect Dis, 2020).

The subject of this assay is Plasmodium berghei. Description: Screen against P. berghei liver stage (PbLuc), transformed with Luciferase, at 2uM. The format is functional, HepG2. The settings on record: tested at 2 uM.
For the molecule `OCCC[C@@H]1CN(c2ncc(Cl)cc2Cl)CC[C@@H]1N1CCOCC1`, the INHIBITION was -69.21%.
Turning to `CC1c2ncc(Cn3cncn3)n2CCN1C(=O)c1ccccn1` (stereo not drawn), the INHIBITION is 23.97%.
The result for `Cc1cc(N(C)CCC(O)c2ccccc2)n2nccc2n1` (stereo not drawn) reads 26.35%; that for `O=C(c1c[nH]c(=O)c(Cl)c1)N1CCc2ccccc2C1`, -15.11%.
On to `CN(C(=O)c1ccc[nH]1)C1CC(=O)N(Cc2ccccc2)C1=O` (stereo not drawn), for which the INHIBITION is recorded as 29.91%.
The result for `CCOCCC(=O)Nc1cccc(Cl)c1C(N)=O` reads 56.89%; that for `CCOC(C)c1noc(CN(C)C(=O)c2cc3ccccn3c2)n1` (stereo not drawn), 52.08%; that for `CCc1cnc(CN(C(C)=O)C2CCN(CCc3cnn(C)c3)C2)o1` (stereo not drawn), 1.61%.
The result for `CN(Cc1ccc(Cl)s1)C(=O)c1cccc(OCC(N)=O)c1` reads 26.14%; that for `CO[C@H]1C(=O)N(C)C2(CCNCC2)[C@@H]1C(=O)Nc1ccccc1`, 36.1%; that for `CNC(=O)[C@H]1C[C@@H]2CN(S(=O)(=O)c3cccc(C)c3)C[C@@H]2N1C`, 27.95%.
`CN1CCC(N(Cc2ccncc2)Cc2nc3c(s2)CCCC3)CC1`: the INHIBITION is recorded as -1.15%.
Next, `Cc1cc(O)ccc1-c1cc(-c2cnn(C)c2C2CC2)c(C#N)c(N)n1`: 7.06%; `CNC(=O)c1ccc(N(C)C2CCC2)nn1`: 67.28%.
The result for `N#Cc1ccccc1N1CC2(CCCCN2CC2CC2)CC1=O` (stereo not drawn) reads -47.71%; that for `COc1cc(C2CC(=O)Nc3c2nc2n3CCCC2)ccc1O` (stereo not drawn), 0.1%.
The result for `Cc1ccc(F)cc1NC(=O)NCC(C)N1CCOCC1` (stereo not drawn) reads -0.54%; that for `NCCNS(=O)(=O)Cc1ccc(Br)cc1`, 50.59%; that for `CCc1nccn1C1CCCN(C(=O)c2ccc3nncn3c2)C1` (stereo not drawn), -32.49%.
Turning to `CCCS(=O)(=O)N1C[C@@H]2C[C@H](C(=O)N3CCOCC3)[C@H](C1)O2`, the INHIBITION is reported as 32.59%.
Next, `CCc1ccc(C(=O)N2C[C@@H]3COC[C@@H](C(=O)NC)[C@@H]3C2)cc1`: -10.98%.
The result for `CO[C@H]1CCN(Cc2cnn(C)c2)[C@@H]2CN(Cc3cccnc3)C[C@H]12` reads 39.06%; that for `N#Cc1ncn(CCC(=O)Nc2ccc(Cl)cc2F)n1`, 5.52%; that for `CNC(=O)[C@@H]1C[C@H]2CN(C(=O)c3ccco3)C[C@H]2N1C(C)C`, -11.99%.
Turning to `Cc1n[nH]c(C)c1CNC(=O)N(Cc1ccccc1)CC(C)(C)O`, the INHIBITION is -16.94%.
Next, `O=C(NCc1ccncc1)C1CN(c2nc3ccccc3s2)CCN1` (stereo not drawn): 11.67%; `Cc1cnn(CC(C)NCc2nc(-c3cccnc3)no2)c1` (stereo not drawn): -36.24%.
Next, `Cn1c(CC(=O)O)c(Sc2ccccc2)c2ccccc21`: 52.89%; `CCN1CC(COC(=O)c2ccc(Br)cc2F)CC1=O` (stereo not drawn): 17.86%.
Consider `COc1ccc2c(c1)C1(CCNCC1)CC2NC1CC1` (stereo not drawn), for which the INHIBITION is listed as 0%.
The result for `Cc1cn(Cc2ccccc2)nc1N` reads 43.77%.
As to `Cc1cc(C)n(C2CN(CC(O)COc3ccc(F)cc3)C2)n1` (stereo not drawn), the INHIBITION was 12.31%.
Take `CCN1CC(C(=O)NC(C)(C)C(=O)OC)CC1=O` (stereo not drawn): the INHIBITION is listed as -59.42%.
As for `CCn1ncc(CN2CCc3nc(-c4cccnc4)nc(O)c3C2)c1C`, the INHIBITION is on record as 21.14%.
The result for `CCn1ccnc1CN1CCN(CC(=O)NC(C2CC2)C2CC2)CC1` reads 29.19%.
Regarding `CC1CN(Cc2nccn2C)CCN1c1ccc2nncn2n1` (stereo not drawn), the INHIBITION worked out at 3.9%.
Next, `O=C(O)c1ccnc(-c2ccnc(COc3ccccc3Cl)n2)c1`: 17.2%; `CC(NCc1ccc(F)cc1)c1ccc2[nH]c(=O)[nH]c2c1` (stereo not drawn): -32.84%.
As for `COC(=O)C(NC(=O)COC1CCCCC1)c1ccccc1` (stereo not drawn), the INHIBITION is listed as 54.52%.
Next, `CN(C)c1cc(CNC(=O)c2cnccn2)ccn1`: -14.75%; `Cc1cc(S(=O)(=O)NCC(C)(O)CN(C)C)c(F)cc1F` (stereo not drawn): 8.05%.
Next, `CN1CCN(C[C@@H]2CN(C(=O)NCC3CCCCC3)C[C@@H]2CO)CC1`: -26.04%; `CC(C)CN1C(=O)CO[C@@H]2CN(C(=O)N(C)C)C[C@H]21`: -20.67%.
The result for `C[C@@H]1CN(CC(C)(C)N2CCCCC2)C[C@@]1(O)C1CC1` reads 51.31%.
As for `CS(=O)(=O)c1cccc(S(=O)(=O)NC(=O)CCC2CCCCC2)c1`, the INHIBITION is reported as -10.29%.
The result for `Cn1cnc2c1CCN(CCCOc1ccc(S(C)(=O)=O)cc1)C2` reads 72.05%; that for `Cc1cnc(N2CC3(CCN(C(=O)c4ccoc4)C3)C2)nc1`, -18.49%.
Next, `Cn1ccnc1CN1C[C@@H]2OCCN(c3ncccn3)[C@@H]2C1`: 52.17%; `Cc1nc(CN2CCC3(CC2)NC(=O)CC3c2ccccc2)cs1` (stereo not drawn): 44.43%; `CN(Cc1cccnc1)C[C@@H]1OC[C@H]2CN(C(=O)C3CC3)CC[C@H]21`: 20.21%.
Next, `COC1CCN(c2ccc(NC(=O)C3CC3)cc2C(F)(F)F)CC1`: -1.71%.
`Cn1c(N)nnc1SCc1ccc(Cl)cc1Br`: the INHIBITION turned out to be 45.82%.
Take `O=C(CNC(=O)c1ccccc1F)NCc1ccccn1`: the INHIBITION is -20.05%.
Next, `CC(C)CC(=O)N1C[C@@H]2CCN(c3cnccn3)C[C@@H]2C1`: 20.51%; `O=C(c1ccco1)N1CCC2(CCC(=O)N2Cc2ccccc2)CC1`: 21.06%; `c1ccc(Cn2ccnc2CN2CCOC(Cn3cccn3)C2)cc1` (stereo not drawn): 11.1%.
The result for `COC(=O)CC1CCCCN1CC(=O)Nc1cc(F)ccc1F` (stereo not drawn) reads 30.82%.
Next, `Cc1nc(NCCC23CCCN2CCC3)cc(C2CCNCC2)n1`: 50.61%; `O=c1c(S(=O)(=O)N2CCCC2)cccn1Cc1ccc(F)cc1Cl`: 0.78%; `O=C(Nc1cnn(CCN2CCOCC2)c1)c1cc(F)ccc1F`: 53.03%.
`CCN(C)C(=O)c1ccc2c(c1)C(c1nc[nH]n1)CN2S(C)(=O)=O` (stereo not drawn): the INHIBITION is listed as 53.55%.
Next, `COc1ccc(-c2nc(C#N)c(N(C)C)o2)cc1S(=O)(=O)N(C)C`: -36.29%; `CC(CS(C)(=O)=O)NCc1cc(Cl)ccc1F` (stereo not drawn): 50.53%.
